Measured values as given in PubChem BioAssay (EPA / NIEHS).
The source made the active and inactive calls. The calls were made as follows: active = hit-call score of the fitted dose curve at least 0.9, where 1 is the maximum; inactive = score below 0.9.

Key:
[1] = read-out: Interferon-gamma inducible Protein 10 (IP10), CXCL10 (gene 3627); test: BSK_hDFCGF_IP10: BioMAP Diversity Plus: hDFCGF Assay for Interferon-gamma inducible Protein 10 (IP10) Biomarker Activity (AID 2283053); details: primary human foreskin fibroblasts; actives raise or lower the signal
Method in brief: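 IP-10 levels, quantified by ELISA, are taken from human foreskin fibroblast cultures 24 h after chemical treatment, with DMSO serving as negative control and baseline for bidirectional analysis.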

[2] = read-out: Urokinase-type plasminogen activator receptor (uPAR), PLAUR (gene 5329); test: BSK_CASM3C_uPAR: BioMAP Diversity Plus: CASM3C Assay for Urokinase-type plasminogen activator receptor (uPAR) Biomarker Activity (AID 2283054); details: primary human coronary artery smooth muscle cells; actives raise or lower the signal;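 also: cell-surface uPAR protein level quantified by ELISA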
[3] = read-out: Vascular cell adhesion molecule 1 (VCAM1), VCAM1 (gene 7412); test: BSK_CASM3C_VCAM1: BioMAP Diversity Plus: CASM3C Assay for Vascular cell adhesion molecule 1 (VCAM1) Biomarker Activity (AID 2283055); details: primary human coronary artery smooth muscle cells; actives raise or lower the signal;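 also: VCAM-1 protein level quantified by ELISA on the cells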
[4] = read-out: Collagen III, COL3A1 (gene 1281); test: BSK_hDFCGF_CollagenIII: BioMAP Diversity Plus: hDFCGF Assay for Collagen III Biomarker Activity (AID 2283056); details: primary human foreskin fibroblasts; actives raise or lower the signal
Method in brief: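 ELISA readout of Collagen III in human dermal (foreskin) fibroblasts, taken 24 h post-treatment. Gain or loss relative to DMSO vehicle fitted in both directions.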

[5] = read-out: Epidermal growth factor receptor (EGFR), EGFR (gene 1956); test: BSK_hDFCGF_EGFR: BioMAP Diversity Plus: hDFCGF Assay for Epidermal growth factor receptor (EGFR) Biomarker Activity (AID 2283057); details: primary human foreskin fibroblasts; actives raise or lower the signal
Method in brief: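 Measured by ELISA: EGFR levels on primary human foreskin fibroblasts 24 h after chemical treatment, analysed relative to DMSO with bidirectional fitting.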

[6] = read-out: Interleukin-8 (IL8), CXCL8 (gene 3576); test: BSK_hDFCGF_IL8: BioMAP Diversity Plus: hDFCGF Assay for Interleukin-8 (IL8) Biomarker Activity (AID 2283058); details: primary human foreskin fibroblasts; actives raise or lower the signal
Method in brief: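 IL-8 levels read by ELISA at 24 hours after dosing human skin fibroblast cultures. Parallel SRB staining assessed overt cytotoxicity, and gain or loss of signal was fitted against DMSO control.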

[7] = BSK_hDFCGF_Proliferation: Cell Proliferation Assessment in the BioMAP Diversity Plus: hDFCGF Assay (AID 2283059); details: primary human foreskin fibroblasts;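 also: curves fitted for both rise and fall of signal versus DMSO baseline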
Method in brief: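 This proliferation readout used SRB total-protein staining of human foreskin fibroblasts […], normalized to DMSO with bidirectional curve fitting.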

[8] = BSK_hDFCGF_SRB: Viability Assessment in the BioMAP Diversity Plus: hDFCGF Assay (AID 2283061); details: primary human foreskin fibroblasts;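 also: cells exposed to compound for 24 h before the read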
Method in brief: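 Viability was read as total protein: after 10% TCA fixation, wells were stained with 0.1% sulforhodamine B and read at 560 nm. Primary human foreskin fibroblasts were dosed for 24 h, with bidirectional fitting versus DMSO.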

[9] = read-out: TIMP metallopeptidase inhibitor 1 (TIMP1), TIMP1 (gene 7076); test: BSK_hDFCGF_TIMP1: BioMAP Diversity Plus: hDFCGF Assay for TIMP metallopeptidase inhibitor 1 (TIMP1) Biomarker Activity (AID 2283062); details: primary human foreskin fibroblasts; actives raise or lower the signal
Method in brief: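 TIMP-1 measured by ELISA 24 h after chemical dosing of primary human skin fibroblasts, with gain or loss fitted relative to DMSO. Parallel SRB staining (560 nm) monitored overt cytotoxicity.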

[10] = read-out: Monokine induced gamma interferon (MIG), CXCL9 (gene 4283); test: BSK_hDFCGF_MIG: BioMAP Diversity Plus: hDFCGF Assay for Monokine induced gamma interferon (MIG) Biomarker Activity (AID 2283063); details: primary human foreskin fibroblasts; actives raise or lower the signal
Method in brief: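 Human primary foreskin fibroblasts in the hDFCGF system, exposed to test chemical for 24 h; MIG measured by ELISA. Bidirectional curve fitting against DMSO negative control as activity baseline.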

[11] = read-out: Vascular cell adhesion molecule 1 (VCAM1), VCAM1 (gene 7412); test: BSK_hDFCGF_VCAM1: BioMAP Diversity Plus: hDFCGF Assay for Vascular cell adhesion molecule 1 (VCAM1) Biomarker Activity (AID 2283065); details: primary human foreskin fibroblasts; actives raise or lower the signal;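 as to AC50: VCAM-1 protein level quantified by ELISA after 24 h chemical exposure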
Method in brief: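 ELISA readout of VCAM-1 on human dermal fibroblast primary cultures, 24 h after chemical exposure. Gain or loss of signal fitted in both directions against DMSO baseline.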

[12] = read-out: Intercellular Adhesion Molecule 1 (ICAM1), ICAM1 (gene 3383); test: BSK_KF3CT_ICAM1: BioMAP Diversity Plus: KF3CT Assay for Intercellular Adhesion Molecule 1 (ICAM1) Biomarker Activity (AID 2283067); details: primary human keratinocytes with fibroblasts; actives raise or lower the signal
Method in brief: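 Cell-surface ICAM-1 was measured by ELISA 24 h after dosing primary human skin keratinocytes co-cultured with fibroblasts. Parallel SRB staining tracked overt cytotoxicity. Gain or loss of signal was fitted relative to DMSO.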

[13] = read-out: Interferon-gamma inducible Protein 10 (IP10), CXCL10 (gene 3627); test: BSK_KF3CT_IP10: BioMAP Diversity Plus: KF3CT Assay for Interferon-gamma inducible Protein 10 (IP10) Biomarker Activity (AID 2283068); details: primary human keratinocytes with fibroblasts; actives raise or lower the signal
Method in brief: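 Signal is secreted/surface IP-10 by ELISA in a human primary skin co-culture of keratinocytes and foreskin fibroblasts, taken 24 h post-dosing; DMSO served as negative control.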

[14] = BSK_KF3CT_SRB: Viability Assessment in the BioMAP Diversity Plus: KF3CT Assay (AID 2283069); details: primary human keratinocytes with fibroblasts;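 also: total protein by sulforhodamine B staining as a cytotoxicity measure; read 24 h after compound addition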
Method in brief: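 Human keratinocyte and foreskin fibroblast co-culture exposed to chemical for 24 h. Total protein measured in parallel cultures by 0.1% sulforhodamine B staining after 10% TCA fixation, read at 560 nm; bidirectional fit relative to DMSO.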

[15] = read-out: Interleukin-1 alpha (IL1a), IL1A (gene 3552); test: BSK_KF3CT_IL1a: BioMAP Diversity Plus: KF3CT Assay for Interleukin-1 alpha (IL1a) Biomarker Activity (AID 2283070); details: primary human keratinocytes with fibroblasts; actives raise or lower the signal
Method in brief: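 Primary human keratinocyte plus foreskin fibroblast co-culture, dosed and measured at 24 h in 96-well plates. IL-1a level quantified by ELISA; bidirectional fit relative to DMSO.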

[16] = read-out: TIMP metallopeptidase inhibitor 2 (TIMP2), TIMP2 (gene 7077); test: BSK_KF3CT_TIMP2: BioMAP Diversity Plus: KF3CT Assay for TIMP metallopeptidase inhibitor 2 (TIMP2) Biomarker Activity (AID 2283071); details: primary human keratinocytes with fibroblasts; actives raise or lower the signal
Method in brief: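 Keratinocyte–fibroblast co-culture, 24 h exposure; TIMP-2 ELISA, DMSO-normalised bidirectional fit. Parallel SRB (0.1%, TCA-fixed, 560 nm) total-protein staining gauges cytotoxicity.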

[17] = read-out: Transforming growth factor beta 1 (TGFb1), TGFB1 (gene 7040); test: BSK_KF3CT_TGFb1: BioMAP Diversity Plus: KF3CT Assay for Transforming growth factor beta 1 (TGFb1) Biomarker Activity (AID 2283072); details: primary human keratinocytes with fibroblasts; actives raise or lower the signal
Method in brief: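 Signal changes in either direction, relative to DMSO, define activity here. TGF-b1 is read by ELISA from a human keratinocyte-fibroblast co-culture 24 h post-dose.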

[18] = read-out: Macrophage colony-stimulating factor (MCSF), CSF1 (gene 1435); test: BSK_hDFCGF_MCSF: BioMAP Diversity Plus: hDFCGF Assay for Macrophage colony-stimulating factor (MCSF) Biomarker Activity (AID 2283060); details: primary human foreskin fibroblasts; actives raise or lower the signal
Method in brief: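 M-CSF levels read by ELISA at 24 h post-dosing in human skin fibroblasts. Parallel cultures stained with SRB assessed cytotoxicity at the same time point; response fitted in both directions against the DMSO baseline.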

[19] = read-out: Matrix Metallopeptidase 1 (MMP1), MMP1 (gene 4312); test: BSK_hDFCGF_MMP1: BioMAP Diversity Plus: hDFCGF Assay for Matrix Metallopeptidase 1 (MMP1) Biomarker Activity (AID 2283064); details: primary human foreskin fibroblasts; actives raise or lower the signal
Method in brief: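 Primary human foreskin fibroblasts exposed to chemicals for 24 h; MMP1 measured by ELISA. Cytotoxicity tracked by SRB staining in parallel cultures; bidirectional fit relative to DMSO.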

[20] = read-out: Plasminogen activator inhibitor-1 (PAI1), SERPINE1 (gene 5054); test: BSK_hDFCGF_PAI1: BioMAP Diversity Plus: hDFCGF Assay for Plasminogen activator inhibitor-1 (PAI1) Biomarker Activity (AID 2283066); details: primary human foreskin fibroblasts; actives raise or lower the signal
Method in brief: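 PAI-1 levels, determined by ELISA, served as the endpoint in human foreskin fibroblast cultures exposed to compound for 24 h, with DMSO as baseline.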

Measured: AC50

CC(COCC(C)OC(=O)c1ccccc1)OC(=O)c1ccccc1 (configuration not stated)
active: [7] 33.7 µM
not listed: [18] | [19] | [20]
inactive: all other assays above

O=C(Oc1ccccc1)c1cccc(C(=O)Oc2ccccc2)c1
not listed: [7] | [15]
inactive: all other assays above

c1ccc2occc2c1
not listed: [15] | [18] | [20]
inactive: all other assays above

CCCCCCC(CCCCCCCCCCC(=O)OCC(COC(C)=O)OC(C)=O)OC(C)=O (configuration not stated)
active: [4] 2.73 µM | [7] 3.11 µM | [20] 818 nM
not listed: [9] | [15] | [18]
inactive: all other assays above

CC(C)COC(=O)CCCCC(=O)OCC(C)C
not listed: [7] | [15] | [20]
inactive: all other assays above

NC(=Nc1ccccc1)Nc1ccccc1
active: [7] 30.3 µM | [19] 3.71 µM
not listed: [9] | [10] | [18] | [20]
inactive: all other assays above

O=[Si]=O
not listed: [18] | [19] | [20]
inactive: all other assays above

CC(N)=O
not listed: [7] | [15]
inactive: all other assays above

CCOCCOCCO
not listed: [9] | [15] | [18] | [19]
inactive: all other assays above

CC(=O)O
not listed: [7] | [20]
inactive: all other assays above

CCN(CC)CCOc1ccc(C(=C(Cl)c2ccccc2)c2ccccc2)cc1
inactive: [5]
active: [1] 14.4 µM | [2] 31.1 µM | [3] 31.6 µM | [4] 12.1 µM | [6] 13 µM | [7] 0.123 µM | [8] 11.6 µM | [10] 13 µM | [19] 13.2 µM | [11] 14.1 µM | [12] 14 µM | [13] 13.5 µM | [14] 12 µM | [15] 14.5 µM | [16] 12.6 µM | [17] 12.4 µM

CS(=O)(=O)c1ccc([C@@H](C[C@H]2CCC(=O)C2)C(=O)Nc2cnccn2)cc1Cl
not listed: [7] | [15] | [19]
inactive: all other assays above

O=C1CCCCC1
not listed: [7] | [15] | [19]
inactive: all other assays above

CC(=O)O[C@]1(C(C)=O)CC[C@H]2[C@@H]3C=C(Cl)C4=CC(=O)[C@@H]5C[C@@H]5[C@]4(C)[C@H]3CC[C@@]21C
active: [4] 27 µM | [7] 17 µM
not listed: [9] | [13] | [18] | [19] | [20]
inactive: all other assays above

CCCCCCCCCCCCCCCCO
active: [10] 0.777 µM
not listed: [7] | [19]
inactive: all other assays above

O=C1OC(c2ccc(O)cc2)(c2ccc(O)cc2)c2ccccc21
active: [4] 30.2 µM | [5] 20 µM | [11] 31.2 µM | [17] 12.6 µM
not listed: [7] | [15] | [16]
inactive: all other assays above
